The full list was thinned out, with hits kept by preference.
VCAM1 TNFa pot: TNF alpha stimulated VCAM1 expression potentiation; HUVEC TNFa-stimulated VCAM-1 immunofluorescence, high-content imaging; scaled per plate to unstimulated/TNFa-only wells; activation, % at 2 µM; 93,000 tested, 0.19% active;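 active = activation above the screen mean plus 3 SD, with well images confirming the hit on visual review, cut at about 28% in these data, passing the limit was not always enough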;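 note: signal is the number of cytoplasmic VCAM-1 stained grains per positive cell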
VCAM1 pot conf: enhancers of VCAM1 induction in HUVEC – imaging, triplicate retest, confirmation; shares compounds with VCAM1 TNFa pot; HUVEC TNFa-stimulated VCAM-1 immunofluorescence imaging; activation, % at 2 µM; 230 tested, under 10 active;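 active = activation above 30% in triplicate retests at 2 µM, then confirmed by visual review of the well images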;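 note: scaled per plate between unstimulated and TNFa-stimulated DMSO control wells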
The depositor's hits bear a star.

Screening N=c1nc(SCCC(=O)O)ss1 returned VCAM1 TNFa pot -4.
CCOC(=O)CNC(=O)c1cn(CC(C)C)c(=O)c2cc(OC)c(OC)cc12 was read as VCAM1 TNFa pot 55* and VCAM1 pot conf -13.
For CCOC(=O)CNC(=O)CNC(=O)Cn1ccc2ccccc2c1=O the results were VCAM1 TNFa pot -8.
Screening CCCOC(=O)Nc1cc(OC)c(Cl)cc1OC returned VCAM1 TNFa pot -5.
For c1cncc(-c2nc(-c3ccc4c(c3)OCO4)cs2)c1 the results were VCAM1 TNFa pot 20.
